In the library only some 2.4% were active in any assay of this set; here they are far more common.
Pol kappa inh – qHTS for Inhibitors of Polymerase Kappa | DNA polymerase kappa (Homo sapiens), Q9UBT6 | purified Pol kappa, fluorescent DNA synthesis assay, 10 min | Potency, µM (top dose mostly 107 µM), without a hit: top-dose activity, negative = inhibition, hits mostly inhibitors | 400,000 tested, 0.53% active | AID 588579, 2011; also: % is scaled to controls: 0 for no effect and ±100 for the full control effect
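Readout: fluorescence, taken kinetically at 0 and 10 min. Conditions: 10 nM Pol kappa, 15 min RT compound preincubation, 50 nM substrate final. Controls: enzyme-free buffer wells.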
POLB inh – qHTS Assay for Inhibitors of DNA Polymerase Beta. Pol beta primer extension/strand displacement, fluorescence kinetic. Potency, µM (top dose mostly 114 µM), without a hit: top-dose activity change, negative = inhibition, hits mostly inhibitors. 340,000 tested, 1.3% active. AID 485314, 2010; also: % is scaled to controls: 0 for no effect and ±100 for the full control effect
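Kinetic readout of DNA synthesis with strand displacement by Pol beta. Compound and 10 nM enzyme sit 15 min at room temperature; 50 nM substrate starts the reaction, read immediately and at 10 min.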
FEN1 inh – qHTS Assay for the Inhibitors of Human Flap endonuclease 1 (FEN1) | Recombinant FEN1 flap cleavage, fluorescence, 15 min | Potency, µM (top dose mostly 114 µM), without a hit: top-dose activity change, negative = inhibition, most hits filed as inhibitors | 390,000 tested, 0.35% active | AID 588795, 2011; also: % is scaled to controls: 0 for no effect and ±100 for the full control effect; nearly all actives have a fitted effect of over 65% in size
Target sequence (P39748 whole entry, looked up): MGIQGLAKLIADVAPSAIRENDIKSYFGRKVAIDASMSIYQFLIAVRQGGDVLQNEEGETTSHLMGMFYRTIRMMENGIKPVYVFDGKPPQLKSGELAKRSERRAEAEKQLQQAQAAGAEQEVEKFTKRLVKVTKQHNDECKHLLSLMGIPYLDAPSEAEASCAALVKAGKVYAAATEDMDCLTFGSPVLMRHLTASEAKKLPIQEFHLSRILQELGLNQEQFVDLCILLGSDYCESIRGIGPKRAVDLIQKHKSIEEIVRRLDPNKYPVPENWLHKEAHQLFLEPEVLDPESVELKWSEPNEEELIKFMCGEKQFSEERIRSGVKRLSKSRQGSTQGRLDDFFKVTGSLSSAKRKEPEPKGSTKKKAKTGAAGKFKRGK
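Enzyme 10 nM, 15 min RT preincubation with compound; start with substrate 50 nM final; reads at 0 and 15 min; qHTS titration, four-parameter Hill fit.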
POLH inh – qHTS for Inhibitors of Polymerase Eta | DNA polymerase eta (Homo sapiens), Q9Y253 | recombinant Pol eta, fluorescent DNA replication assay | Potency, µM (titrated, usually from 114 µM), for inactives: at the top dose activity change, negative = inhibition, most hits filed as inhibitors | 390,000 tested, 1.2% active | AID 588591, 2011; also: % is scaled to controls: 0 for no effect and ±100 for the full control effect
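Pol eta (10 nM) was preincubated with compounds for 15 min at room temperature, after which fluorescent replication substrate (50 nM final) was added to start the reaction. Fluorescence was read kinetically at 0 and 10 min.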
WRN helicase inh – qHTS for Inhibitors of WRN Helicase | Bifunctional 3'-5' exonuclease/ATP-dependent helicase WRN (Homo sapiens), Q14191 | WRN helicase unwinding, fluorescent forked duplex, kinetic | Potency, µM (titrated, usually from 114 µM), for the others: top-dose activity change, negative = inhibition, usual class: inhibitors | 360,000 tested, 0.46% active | AID 651768, 2012; also: % is scaled to controls: 0 for no effect and ±100 for the full control effect; nearly all actives have a fitted effect of over 55% in size
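Enzyme (20 nM final) and test compound sit together 15 min at room temperature before substrate addition. Substrate is a single-forked duplex oligonucleotide (100 nM) labelled with fluorophore and quencher, with 2 mM ATP; helicase unwinding raises red fluorescence, read kinetically.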
Pol iota inh – qHTS for Inhibitors of Polymerase Iota; DNA polymerase iota (Homo sapiens), Q9UNA4; Pol iota fluorescent replication assay, 10 min; Potency, µM (highest dose often 115 µM), for the others: top-dose activity, negative = inhibition, most hits filed as inhibitors; 390,000 tested, 1% active
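Fluorescent replication assay read twice, at 0 min and 10 min after adding 50 nM (final) substrate. Enzyme (10 nM) and compounds were first incubated 15 min at room temperature; enzyme-free buffer wells were negative controls.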
Active calls of the source: *; u = inconclusive; x = not tested or not shown; ! = a repeat was not active; [ ] = remark or other dose. Calls follow the shape of the dose curve; as a rule, active = well fitted curve in the direction sought with a large enough effect; inconclusive = small, poorly fitted or top-dose-only effect, or another doubt; inactive = no such curve, though single readings can be large; an effect the other way counts as inactive or inconclusive. Potency is read from the fitted curve at half-maximal effect.

SMILES | Pol kappa inh | POLB inh | FEN1 inh | POLH inh | WRN helicase inh | Pol iota inh
Cc1ccc(-n2c(SCC(=O)NCc3ccco3)nc3nc4c(cc3c2=O)COC(C)(C)C4)cc1 | -7% | 79µM* | 1% | u | 1%[11.6 µM] | u
Cc1occc1C(=O)N1CCN(c2ccc([N+](=O)[O-])cc2)CC1 | -5% | 40µM* | -3% | -1% | 3% | u
C=CC[n+]1c(/C=C2\C=Cc3cc(C)ccc3N2CC)ccc2ccccc21 | u | 32µM* | 40µM* | u | 50µM* | u
C=CCn1c(SCC(=O)c2ccc(O)c(O)c2)nnc1-c1cccc(Cl)c1 | 40µM* | x | -14% | 16µM* | 18µM* | u
Cc1ccc2cc(N)ccc2n1 | 3% | u | -2% | -4% | 5% | 92%
CCC1=NN2C(=N)/C(=C\c3cccn3-c3ccc(OC)cc3)C(=O)N=C2S1 | -10% | 0% | -29% | -19% | -3% | u
Brc1cccc[n+]1CCCC[n+]1ccccc1Br | -6% | x | 79µM* | x | x | u
CCCOc1ccc(-c2nn(-c3ccccc3)cc2/C=C2\SC(N)=NC2=O)cc1 | 1% | 42% | -3% | 6% | 0%[57.1 µM] | 50%
O=C(Nc1cc(C(F)(F)F)ccc1Cl)C1CCN(c2nnc(-n3cccc3)s2)CC1 | -33% | 4µM* | 3% | u | -15% | u
CCCNC(=O)[C@H]1O[C@@H]1C(=O)N[C@H](C(=O)N1CCC[C@H]1C(=O)OC)[C@@H](C)CC | 4%[19.4 µM] | x | x | x | x | x
CC(C)c1ccc(/C=C2\SC(=S)N(CCC(=O)NCCCn3ccnc3)C2=O)cc1 | u | 40µM* | -3% | -17% | -11% | -28%
Cc1cccc(N2CCN(C(=O)c3cccn4c(=O)c5cc(Cl)ccc5nc34)CC2C)c1 (configuration not stated) | -5%[60.1 µM] | -1% | -13% | -11% | x | 27%
COc1ccc(N(CC(=O)NCCSCc2ccco2)S(=O)(=O)c2ccccc2)cc1 | -7% | -11% | -10% | -3% | -7% | 38%
N#CC1=C(N)n2c(s/c(=C\c3ccco3)c2=O)=C(C#N)C1c1ccco1 (configuration not stated) | 22µM* | 7.1µM* | 45µM* | 3.2µM* | 40µM* | 7.9µM*
CNc1ccc(C=C2C=CC=C2)cc1 | u | x | 1% | x | x | 5µM*
COc1ccc(-c2noc(-c3ccc(NC4CCCCC4)c([N+](=O)[O-])c3)n2)cc1OC | 2% | 8% | 16% | -17% | x | 18%
CC(Oc1ccc(F)cc1)C(=O)Nc1cccc(-c2nn[nH]n2)c1 (configuration not stated) | -23% | -1% | -13% | 45µM* | 0% | 45µM*
NS(=O)(=O)c1ccc(N/N=C/c2ccccc2C(=O)O)c([N+](=O)[O-])c1 | -18% | 1% | -2% | -5% | -16% | 58%
CCCCN(CCCC)c1ccc(C=Nc2ccc(/C=C/c3ccnc4ccccc34)cc2)cc1C | 2% | x | -7% | x | x | -11%
Cc1cc(C)nc(N/N=C/c2ccccc2OCC(=O)O)n1 | -10% | -7% | -6% | 28µM* | -3%[11.6 µM] | 10%
C[C@H](CCCC(C)(C)O)[C@H]1CC[C@H]2[C@@H]3CC=C4C[C@@H](O)CC[C@]4(C)[C@H]3CC[C@]12C | -8%[19.4 µM] | x | x | x | x | x
COC(=O)CC1Oc2ccccc2-n2cc(-c3ccc(Cl)cc3)nc21 (configuration not stated) | 7% | 2% | -3% | -13% | x | 27%
Nc1cccc2[nH]cnc12 | -12% | x | -19% | x | x | 16%
CC1(C)SC2[C@@H](N=CN3CCCCCC3)C(=O)N2[C@H]1C(=O)O (some centres not stated) | -7%[60.1 µM] | x | x | x | x | x
CCOc1ccc(NC(=O)Nc2ccc3c(c2)CCC3)cc1 | 10% | 25µM* | -1% | -11% | 1% | 31%

High-throughput results from PubChem BioAssay.
